Laboratory results from PubChem BioAssay (EPA / NIEHS).
Results filed as inconclusive are left out. Calls of active or inactive are those of the source. The calls were made as follows: active = hit-call score of the fitted dose curve at least 0.9, where 1 is the maximum; inconclusive = response in the unintended direction; inactive = score below 0.9.

What follows are compounds tested against rat Thyrotropin Releasing Hormone Receptor (TRH), Trhr (gene 25570) (UniProt Q01717) (assay: NVS_GPCR_rTRH: NovaScreen (NVS) G Protein-Coupled Receptor Assay for rat Thyrotropin Releasing Hormone Receptor (TRH) (AID 2283329);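 also: hit means lower bound tracer signal versus DMSO baseline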).
Chain of rat Thyrotropin Releasing Hormone Receptor (TRH), Trhr (gene 25570) (Q01717 whole entry, looked up): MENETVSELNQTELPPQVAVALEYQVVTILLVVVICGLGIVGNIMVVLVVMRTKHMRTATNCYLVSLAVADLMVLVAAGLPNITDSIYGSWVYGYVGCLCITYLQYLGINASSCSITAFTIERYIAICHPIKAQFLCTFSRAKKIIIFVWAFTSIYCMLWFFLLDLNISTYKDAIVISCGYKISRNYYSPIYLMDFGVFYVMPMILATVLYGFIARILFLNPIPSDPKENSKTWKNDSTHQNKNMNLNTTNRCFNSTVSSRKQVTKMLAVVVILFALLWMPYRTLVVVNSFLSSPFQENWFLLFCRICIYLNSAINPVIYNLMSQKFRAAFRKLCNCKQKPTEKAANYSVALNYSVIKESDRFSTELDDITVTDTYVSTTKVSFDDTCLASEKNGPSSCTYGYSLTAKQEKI
Procedure: NVS_GPCR_rTRH is a biochemical, single-readout assay that uses extracted gene-proteins from Rat forebrain membranes in a tissue-based cell-free assay. Measurements were taken 4 hours after chemical dosing in a 48-well plate.NVS_GPCR_rTRH is one of one assay component(s) measured or calculated from the NVS_GPCR_rTRH assay. It is designed to make measurements of radioligand binding, a form of binding reporter, as detected with scintillation counting signals by Filter-based radiodetection technology.Data from the assay component NVS_GPCR_rTRH was analyzed into 1 assay endpoint. This assay endpoint, NVS_GPCR_rTRH, was analyzed in the positive analysis fitting direction relative to DMSO as the negative control and baseline of activity. Using a type of binding reporter, loss-of-signal activity can be used to understand changes in the binding as they relate to the gene Trhr. Furthermore, this assay endpoint can be referred to as a primary readout, because the performed assay has only produced 1 assay endpoint. To generalize the intended target to other relatable targets, this assay endpoint is annotated to the gpcr intended target family, where the subfamily is rhodopsin-like receptor.
Binding assays used specific radioligands (tritiated, iodinated) with non-radioactive competitive displacement ligands in agonist or antagonist protocols (as indicated) and various reference compounds and inhibitors to titrate specific binding to receptors and transporters. Most enzyme assays (CYPs, kinases, phosphatases, proteases, HDACs) used recombinant protein and specific substrates (fluorescence mostly, some colorimetric and radioactive) and inhibitors, followed by a biochemical separation of substrate and product. All assays for the biochemical HTS were initially run in duplicate at a single concentration (10 uM for CYP450 assays and 25 uM for all others). […] Each assay was run with positive and negative controls, and concurrent controls on every plate. The follow-up (secondary) screen tested active chemical-pairs in concentration series, as well as a few additional assays not tested in the primary screen, some selected negative inactives, and several cases re-run in the concentration series for confirmatory purposes.

Structure (SMILES) | outcome
CNC(=N[N+](=O)[O-])NCC1CCOC1 (stereo unspecified) | inactive
CCCC=NO | inactive
C=CCN(CC=C)C(=O)C(Cl)Cl | inactive
Nc1cc(Cl)cc(Cl)c1 | inactive
O=S(=O)(O)OOS(=O)(=O)O | inactive
CC1CCCC1.[C-]#[O+].[C-]#[O+].[C-]#[O+].[Mn] | inactive
CN(C)C(=O)C(c1ccccc1)c1ccccc1 | inactive
CC(=O)c1cc2c(cc1C)C(C)(C)C(C)CC2(C)C (stereo unspecified) | inactive
C=CC(=O)OCCO | inactive
COc1cc(OC)nc(Oc2cccc(Oc3nc(OC)cc(OC)n3)c2C(=O)O)n1 | inactive
CC(=O)C=Cc1ccccc1 | inactive
O=P(O)(Oc1ccccc1)Oc1ccccc1 | inactive
Oc1ccc(Cl)cc1 | inactive
Cc1ccc(OP(=O)(Oc2ccc(C)cc2)Oc2ccc(C)cc2)cc1 (tested in a mixture with another compound) | inactive
CCCCCCCCCCCCCCCC[N+](C)(C)C | inactive
CC(C)(c1cc(Cl)c(O)c(Cl)c1)c1cc(Cl)c(O)c(Cl)c1 | inactive
